Results filed as inconclusive are left out. Unmarked numbers belong to inactive results. Active and inactive are the calls of the source. The call rests on the fitted dose curve; in most records, active means well fitted curve in the direction sought with a large enough effect; inconclusive means small, poorly fitted or top-dose-only effect, or another doubt; inactive means no such curve, though single readings can be large; an effect the other way counts as inactive or inconclusive.

Test [1] in a line: Quantitative High-Throughput drug screen in 47 multiple myeloma cell lines against the NCATS MIPE library collection: KMS12PE_JCRB cell viability assay (AID 1918972). Further: nearly all actives have a fitted effect of over 30% in size. Further: potency means the concentration at half of the fitted maximal effect. The method in brief:
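Approved and investigational drugs from MIPE 4.0 were added by pin tool to 500 cells per well. After 48 hours at 37C, ATP-based CellTiter-Glo luminescence indicated remaining viability.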

Test [2] can be described thus: Quantitative High-Throughput drug screen in 47 multiple myeloma cell lines against the NCATS MIPE library collection: KMS21BM_JCRB cell viability assay (AID 1918974). Further: potency means the concentration at half of the fitted maximal effect. Particulars: ATP luminescence, 48 h; viability: at 45.8 µM (top of the series) unless noted. The method, boiled down:
(§1)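 CellTiter-Glo ATP luminescence gave viability after 48 h compound treatment at 37C of 500 multiple myeloma cells per well. Normalisation used DMSO-only wells as 100% and media-only wells as 0% viability; primary qHTS of approved and investigational drugs.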

A short description of test [3]: Quantitative High-Throughput drug screen in 47 multiple myeloma cell lines against the NCATS MIPE library collection: KMS26_JCRB cell viability assay (AID 1918975). Further: nearly all actives have a fitted effect of over 45% in size. Further: potency means the concentration at half of the fitted maximal effect. The method in brief:
(§2)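 Viability readout: CellTiter-Glo luminescence following 5 min room-temperature incubation with reagent. Prior exposure: 48 h, 37C, humidified 5% CO2, 500 cells per well.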

Test [4] in a line: Quantitative High-Throughput drug screen in 47 multiple myeloma cell lines against the NCATS MIPE library collection: MOLP8_DSMZ cell viability assay (AID 1918977). Further: nearly all actives have a fitted effect of over 45% in size. Further: potency means the concentration at half of the fitted maximal effect. The method, boiled down: (§3)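 MIPE 4.0 approved/investigational drugs; 500 cells/well; 48 h 37 °C humidified 5% CO2; CTG luminescence readout; DMSO = 100%, media = 0% viability.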
A short description of test [5]: Quantitative High-Throughput drug screen in 47 multiple myeloma cell lines against the NCATS MIPE library collection: OCIMY1_PLB cell viability assay (AID 1918979). Further: nearly all actives have a fitted effect of over 35% in size. Further: potency means the concentration at half of the fitted maximal effect. The method, boiled down:
as §3

A short description of test [6]: Quantitative High-Throughput drug screen in 47 multiple myeloma cell lines against the NCATS MIPE library collection: LP1_DSMZ cell viability assay (AID 1918982). Further: nearly all actives have a fitted effect of over 35% in size. Further: potency means the concentration at half of the fitted maximal effect. The method, boiled down:
as §3

Test [7] in a line: Quantitative High-Throughput drug screen in 47 multiple myeloma cell lines against the NCATS MIPE library collection: KMS34_JCRB cell viability assay (AID 1918985). Further: nearly all actives have a fitted effect of over 40% in size. Further: potency means the concentration at half of the fitted maximal effect. The method in brief:
as §3

Test [8] can be described thus: Quantitative High-Throughput drug screen in 47 multiple myeloma cell lines against the NCATS MIPE library collection: OCIMY7_PLB cell viability assay (AID 1918987). Further: potency means the concentration at half of the fitted maximal effect; nearly all actives have a fitted effect of over 65% in size. Particulars: OCI-MY7 myeloma viability, CellTiter-Glo ATP, 48 h; viability (% of DMSO): at 45.8 µM (top of the series). The method in brief:
as §3
(In general: Cellular ATP, detected with luciferase, serves as a proxy for viable cell number.)

A short description of test [9]: Quantitative High-Throughput drug screen in 47 multiple myeloma cell lines against the NCATS MIPE library collection: SKMM1_PLB cell viability assay (AID 1919863). Further: nearly all actives have a fitted effect of over 35% in size. Further: potency means the concentration at half of the fitted maximal effect. The settings on record: SKMM1 myeloma viability, CellTiter-Glo ATP, 48 h; viability: active compounds read low. The method in brief:
as §3

A short description of test [10]: Quantitative High-Throughput drug screen in 47 multiple myeloma cell lines against the NCATS MIPE library collection: MM1S_ATCC cell viability assay (AID 1918980). Further: nearly all actives have a fitted effect of over 45% in size. Further: potency means the concentration at half of the fitted maximal effect. The method in brief:
as §3

Test [11] can be described thus: Quantitative High-Throughput drug screen in 47 multiple myeloma cell lines against the NCATS MIPE library collection: KMS28PE_JCRB cell viability assay (AID 1918983). Further: nearly all actives have a fitted effect of over 35% in size. Further: potency means the concentration at half of the fitted maximal effect. The method in brief:
as §3

The nature of test [12]: Quantitative High-Throughput drug screen in 47 multiple myeloma cell lines against the NCATS MIPE library collection: L363_DSMZ cell viability assay (AID 1918984). Further: nearly all actives have a fitted effect of over 40% in size. Further: potency means the concentration at half of the fitted maximal effect. The method, boiled down:
as §3

Test [13] in a line: Quantitative High-Throughput drug screen in 47 multiple myeloma cell lines against the NCATS MIPE library collection: OCIMY5_PLB cell viability assay (AID 1918988). Further: potency means the concentration at half of the fitted maximal effect; nearly all actives have a fitted effect of over 65% in size. The method in brief: as §3
Test [14] in a line: Quantitative High-Throughput drug screen in 47 multiple myeloma cell lines against the NCATS MIPE library collection: OPM1_PLB cell viability assay (AID 1918989). Further: nearly all actives have a fitted effect of over 40% in size. Further: potency means the concentration at half of the fitted maximal effect. The method, boiled down:
as §3

A short description of test [15]: Quantitative High-Throughput drug screen in 47 multiple myeloma cell lines against the NCATS MIPE library collection: MMM1_PLB cell viability assay (AID 1918976). Further: nearly all actives have a fitted effect of over 35% in size. Further: potency means the concentration at half of the fitted maximal effect. The method, boiled down:
as §3

Test [16] can be described thus: Quantitative High-Throughput drug screen in 47 multiple myeloma cell lines against the NCATS MIPE library collection: NCIH929_DSMZ cell viability assay (AID 1918978). Further: nearly all actives have a fitted effect of over 35% in size. Further: potency means the concentration at half of the fitted maximal effect. The method, boiled down: as §3
A short description of test [17]: Quantitative High-Throughput drug screen in 47 multiple myeloma cell lines against the NCATS MIPE library collection: MM1R_ATCC cell viability assay (AID 1918981). Further: nearly all actives have a fitted effect of over 35% in size. Further: potency means the concentration at half of the fitted maximal effect. The method in brief:
as §3

The nature of test [18]: Quantitative High-Throughput drug screen in 47 multiple myeloma cell lines against the NCATS MIPE library collection: KMS12BM_JCRB cell viability assay (AID 1918971). Further: nearly all actives have a fitted effect of over 35% in size. Further: potency means the concentration at half of the fitted maximal effect. The method, boiled down: as §2
A short description of test [19]: Quantitative High-Throughput drug screen in 47 multiple myeloma cell lines against the NCATS MIPE library collection: U266_ATCC cell viability assay (AID 1919864). Further: nearly all actives have a fitted effect of over 35% in size. Further: potency means the concentration at half of the fitted maximal effect. The method in brief:
as §3

Test [20] is described as follows: Quantitative High-Throughput drug screen in 47 multiple myeloma cell lines against the NCATS MIPE library collection: KMS20_JCRB cell viability assay (AID 1918973). Further: nearly all actives have a fitted effect of over 45% in size. The method, boiled down:
as §1

As for `O=C(O)c1ccc(-c2c[nH]c3ncc(-c4ccccc4)cc23)cc1C1CCCC1`, the Potency entry in [1], in test [3], in test [4], in [5] and in test [6] was “inactive” throughout. In addition, the viability was 272% (active) in test [2] and 132% in test [9]. In addition, the figures for the Potency in test [7] and in test [8] were 14.8 µM (active) and 8.33 µM (active), respectively.

Turning to `CS(=O)c1ccc(-c2nc(-c3ccc(F)cc3)c(-c3ccncc3)[nH]2)cc1` (stereo not drawn), the Potency was 21.5 µM (active) in test [1]; 38.2 µM (active) in test [10]; 24.1 µM (active) in [12]; 9.59 µM (active) in [8]; 19.1 µM (active) in [13]; 48.1 µM (active) in test [14]. Also, the viability in test [2] is 1.55% [at 92.2 µM] (active). For the same compound, the Potency entry in [5] and in [11] was “inactive” each time.

Take `NC(CO)(CO)CCc1ccc(Sc2cccc(OCc3ccccc3)c2)cc1Cl`: the Potency was 9.35 µM (active) in test [1]; 13.2 µM (active) in test [2]; 18.7 µM (active) in [3]; 23.5 µM (active) in test [15]; 20.9 µM (active) in [16]; 26.4 µM (active) in test [5]. For the same compound, the Potency in [10] was 3.32 µM (active); in test [17], 10.5 µM (active); in [6] it was 20.9 µM (active); in [12], 10.5 µM (active); in test [8], 11.8 µM (active); in test [13] it was 20.9 µM (active). Also, the Potency was 6.62 µM (active) in [14] and 26.4 µM (active) in [9].

`O=C(CCN1CCN(C(=O)OCc2cc(Cl)cc(Cl)c2)CC1)c1ccc2[nH]c(=O)oc2c1`: the Potency result in test [18], in test [16], in test [5], in [11], in test [7] and in [14] was “inactive” in each case. Also, the Potency in [15] was 10.5 µM (active); in test [10], 13.2 µM (active); in test [17], 18.7 µM (active). Besides, in test [9], the viability is 136%.

On to `OC[C@H]1O[C@@H](n2cnc3c2NC=NC[C@@H]3O)C[C@H]1O`, for which the Potency result in [1], in test [3], in test [5], in [17], in test [6] and in test [12] was “inactive” in each case. Further, the Potency entry in [14] was “inactive”. Moreover, the Potency was 0.0042 µM (active) in test [2], 20.9 µM (active) in [15], 26.4 µM (active) in test [16] and 23.5 µM (active) in test [8]. In addition, the viability in [9] is 110%.

As to `CCOC(=O)C1=C(N)Oc2ccc(Br)cc2C1C(C#N)C(=O)OCC` (stereo not drawn), the Potency was 18.7 µM (active) in [18]; 14.8 µM (active) in test [3]; 20.9 µM (active) in test [15]; 18.7 µM (active) in test [4]; 16.6 µM (active) in test [10]; 23.5 µM (active) in test [17]. For the same compound, the Potency was 26.4 µM (active) in test [11], 9.35 µM (active) in test [13], 23.5 µM (active) in [14] and 20.9 µM (active) in [9].

Turning to `COc1ncc(-c2ccc3nccc(-c4ccnnc4)c3c2)cc1NS(=O)(=O)c1ccc(F)cc1F`, the Potency was 0.0662 µM (active) in test [18]; 0.0526 µM (active) in test [3]; 0.166 µM (active) in test [8]; 1.48 µM (active) in [13]; 0.0118 µM (active) in test [9].

Regarding `C[C@H](NC(=O)C(=O)Nc1ccccc1C(C)(C)C)C(=O)N[C@@H](CC(=O)O)C(=O)COc1c(F)c(F)cc(F)c1F`, the Potency was 4.69 µM (active) in [1]; 6.62 µM (active) in [2]; 11.8 µM (active) in test [10]; 9.35 µM (active) in test [6]; 0.833 µM (active) in test [12]; 16.6 µM (active) in test [9]. Moreover, the Potency result in test [3], in [15], in test [16], in test [17] and in test [14] was “inactive” throughout.

Regarding `O=c1cc(-c2ccc(O)cc2)oc2cc(O)cc(O)c12`, the Potency in test [18] is 13.2 µM (active); in [15], 18.7 µM (active); in [16], 6.62 µM (active); in [10], 8.33 µM (active); in test [11], 18.7 µM (active); in test [7], 13.2 µM (active). The Potency in test [13] was 10.5 µM (active); in test [14] it was 18.7 µM (active); in [19], 20.9 µM (active).

For `Clc1ccc(CCC(Cn2ccnc2)Sc2c(Cl)cccc2Cl)cc1` (stereo not drawn), the Potency is 14.8 µM (active) in test [1], 23.5 µM (active) in [2], 26.4 µM (active) in test [15] and 13.2 µM (active) in test [8]. For the same compound, the Potency entry in [19] is “inactive”.

Take `O=c1ccn([C@@H]2O[C@H](CO)[C@H](O)[C@H]2O)c(=O)[nH]1`: the Potency in test [18] is 11.8 µM (active); in test [15], 8.33 µM (active); in test [10], 23.5 µM (active); in test [6], 14.8 µM (active). Besides, the Potency entry in test [5], in test [17] and in [14] was “inactive” throughout.

Turning to `CC=C(C)C(=O)O[C@H]1C(C)=C[C@]23C(=O)[C@@H](C=C(CO)[C@@H](O)[C@]12O)[C@H]1[C@@H](C[C@H]3C)C1(C)C`, the Potency in test [1] was 18.7 µM (active); in test [2], 8.33 µM (active); in test [15], 18.7 µM (active); in test [17], 18.7 µM (active); in test [11], 0.0372 µM (active); in test [12], 4.69 µM (active). Also, the Potency in test [7] was 20.9 µM (active); in test [14], 4.18 µM (active); in test [9] it was 0.0059 µM (active).

In the case of `CC(C)C[C@H](CC(=O)O)C(=O)N[C@@H](Cc1c[nH]c2ccccc12)C(=O)N[C@@H](C)c1ccccc1`, the Potency result in [1], in test [20], in test [3], in test [16], in test [6] and in test [12] was “inactive” throughout. Further, the Potency result in test [7] and in [14] was “inactive” in each case. Besides, in test [10], the Potency is 1.66 µM (active).

Turning to `COC1CCC(N(C(=O)C2CCC(C)CC2)c2cc(C3=CCCCC3)sc2C(=O)O)CC1` (stereo not drawn), the Potency entry in test [1], in test [20], in test [2], in [3], in test [5] and in [10] was “inactive” throughout. The Potency result in [12] and in test [19] was “inactive” each time. Besides, the Potency in test [13] is 11.8 µM (active).

As for `COC[C@@H](c1ccc(C(F)(F)F)cc1)N1CCN(C2(C)CCN(C(=O)c3c(C)ncnc3C)CC2)C[C@H]1C`, the Potency entry in [18], in test [3], in test [4], in test [5], in test [17] and in test [11] was “inactive” each time. In [14], the Potency result was “inactive”. Further, in [10], the Potency was 2.35 µM (active). Moreover, the viability in [9] was 118%.

In the case of `CC(C)(C)Cn1c(N)nc2ccc(-c3[nH]c(C(C)(C)C)nc3-c3ccc(F)cc3)nc21`, the Potency was 23.5 µM (active) in test [18]; 20.9 µM (active) in [15]; 7.43 µM (active) in test [4]; 26.4 µM (active) in test [16]; 16.6 µM (active) in [5]; 16.6 µM (active) in [10]. The Potency is 23.5 µM (active) in test [11], 18.7 µM (active) in test [8], 16.6 µM (active) in test [13] and 20.9 µM (active) in test [14]. The Potency result in [12] was “inactive”.

As usually defined, the viability is a read-out of living cells in per cent, often relative to untreated cells.

Source of the values: PubChem BioAssay (NCATS).
